In PubChem BioAssay (NCATS):
Inconclusive results are not listed. Calls of active or inactive are those of the source. Unless noted, calls follow the shape of the full dose curve.

Tests used:
[1] = molecular target: Protein phosphatase 1D (Homo sapiens) (UniProt O15297); experiment: RapidFire Mass Spectrometry qHTS Assay for Modulators of WT P53-Induced Phosphatase 1 (WIP1) (AID 1347424; active = well fitted curve in the direction sought with a large enough effect; an effect the other way counts as inactive or inconclusive;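 also: amount of dephosphorylated VEPPL-S-QETFS peptide product formed by WIP1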; also: potency is read from the fitted curve at half-maximal effect)
How it was run: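 WIP1 (10 nM final) was preincubated 1 h at room temperature with compounds in Tris-HCl pH 7.5, 30 mM MgCl2, TCEP, EGTA, BSA; 2 uM VEPPL-pS-QETFS phosphopeptide was added for 5 min, quenched with formic acid, and dephosphorylated product quantified by RapidFire MS.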

[2] = Primary qHTS for Huh7 cytotoxicity: counterscreen for inhibitors of MERS-S pseudotyped particle cell entry (AID 1479147); also: potency is read from the fitted curve at half-maximal effect
[3] = Primary qHTS for inhibitors of MERS-S pseudo-typed particle cell entry (AID 1479149); also: nearly all actives have a fitted effect of over 60% in size; also: potency is read from the fitted curve at half-maximal effect
[4] = Primary qHTS for Vero E6 cytotoxicity: counterscreen for inhibitors of SARS-S pseudo-typed particle cell entry (AID 1479150); also: potency is read from the fitted curve at half-maximal effect
[5] = molecular target: Protein phosphatase 1D (Homo sapiens) (UniProt O15297); experiment: Rhodamine-PBP qHTS Assay for Modulators of WT P53-Induced Phosphatase 1 (WIP1) (AID 1347425; active = well fitted curve in the direction sought with a large enough effect; an effect the other way counts as inactive or inconclusive)
How it was run: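 Read-out: Rhodamine-PBP fluorescence (ex 525/em 598 nm) for released Pi, read each minute for 11 min after adding 10 uM VEPPL-pS-QETFS; signal taken as f1 minus pre-substrate f0. Enzyme 5 nM WIP1 with 1 hr room-temperature compound preincubation.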

[6] = Primary qHTS for inhibitors of SARS-S pseudo-typed particle cell entry (AID 1479145); also: nearly all actives have a fitted effect of over 45% in size
[7] = Validation qHTS assay for inhibitors of Activation Induced Cytidine Deaminase (AID): UDG Counterscreen signal (AID 1347427; active = well fitted curve in the direction sought with a large enough effect; an effect the other way counts as inactive or inconclusive)
How it was run: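 Counterscreen read of UDG activity (2 U/mL, 4/3x) in the FRET deamination format with AID (1 uM, 4/3x), DJC20/DJC23 substrates (250 nM, 4x), 4 h at room temperature. NaOH stop, fluorescence at 560 ex/665 em.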

[8] = molecular target: Single-stranded DNA cytosine deaminase (Homo sapiens) (UniProt Q9GZX7); experiment: Validation qHTS assay for inhibitors of Activation Induced Cytidine Deaminase (AID): AID signal (AID 1347429; active = well fitted curve in the direction sought with a large enough effect; an effect the other way counts as inactive or inconclusive)
How it was run: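 Fluorescence at 540 nm excitation and 590 nm emission reports ssDNA cytosine deamination by AID, with UDG in the same well. Compound-treated reactions ran 4 hr at room temperature with DJC20/DJC23 substrate, followed by 30 min NaOH treatment.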

Measured: Potency

Protein phosphatase 1D (Homo sapiens), sequence (O15297 whole entry, looked up): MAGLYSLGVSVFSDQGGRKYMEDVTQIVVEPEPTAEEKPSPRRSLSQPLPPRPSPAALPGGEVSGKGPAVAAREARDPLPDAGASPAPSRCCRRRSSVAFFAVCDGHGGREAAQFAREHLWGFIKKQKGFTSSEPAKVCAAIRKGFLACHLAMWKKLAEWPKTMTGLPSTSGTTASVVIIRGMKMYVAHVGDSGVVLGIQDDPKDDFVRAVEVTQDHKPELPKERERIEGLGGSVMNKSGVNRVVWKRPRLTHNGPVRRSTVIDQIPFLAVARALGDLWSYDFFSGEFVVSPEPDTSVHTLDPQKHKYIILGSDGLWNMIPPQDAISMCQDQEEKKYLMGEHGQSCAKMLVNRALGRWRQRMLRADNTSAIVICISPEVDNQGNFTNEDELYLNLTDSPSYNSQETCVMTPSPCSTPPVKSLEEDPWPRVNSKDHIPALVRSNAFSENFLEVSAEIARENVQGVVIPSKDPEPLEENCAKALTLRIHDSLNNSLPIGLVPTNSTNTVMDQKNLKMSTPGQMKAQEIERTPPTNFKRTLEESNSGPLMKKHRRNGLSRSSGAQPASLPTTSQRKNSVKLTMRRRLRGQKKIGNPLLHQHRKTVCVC
Single-stranded DNA cytosine deaminase (Homo sapiens), sequence (Q9GZX7 whole entry, looked up): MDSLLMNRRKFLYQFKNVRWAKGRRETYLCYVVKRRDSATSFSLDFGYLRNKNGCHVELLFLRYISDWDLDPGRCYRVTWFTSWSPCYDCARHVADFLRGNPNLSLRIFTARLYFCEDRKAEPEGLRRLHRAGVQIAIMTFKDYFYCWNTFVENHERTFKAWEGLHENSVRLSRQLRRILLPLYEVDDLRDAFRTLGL

CC(=O)[O][Hg][c]1ccccc1
active: [1] 28.2 µM | [2] 3.98 µM | [3] 2.24 µM | [4] 10 µM

CC(C)(C)NC[C@H](O)c1ccc(O)cc1Cl
inactive: [1] | [5]

C=CC(=O)NCNC(=O)C=C
inactive: [1] | [5]

CCC(=O)O[C@@H]1C=C2CCC3C(CCC4(C)C3CC[C@@H]4OC(=O)CC)C2CC1 (some centres not stated)
inactive: [1] | [5] | [6] | [2] | [3] | [4]

O=C(Nc1ccccc1-c1ccc(Cl)cc1)c1cccnc1Cl
inactive: [1] | [5]

Cc1c(C(=O)c2cccc3ccccc23)c2cccc3c2n1[C@H](CN1CCOCC1)CO3
inactive: [7] | [8]

c1ccc2[nH]ccc2c1
inactive: [6] | [2] | [3] | [4]

Cc1ccc(Cl)c(O)c1
inactive: [1] | [5]

O=[N+]([O-])/N=C1\NCCN1Cc1ccc(Cl)nc1
inactive: [1] | [5] | [6] | [2] | [3] | [4]

C1CCC(NC2CCCCC2)CC1
inactive: [1] | [5] | [6] | [2] | [3] | [4]

ClC1=C(Cl)[C@]2(Cl)[C@@H]3[C@@H]4C[C@@H]([C@H]5O[C@@H]45)[C@@H]3[C@@]1(Cl)C2(Cl)Cl
inactive: [5]
